PubChem BioAssay
Active and inactive are the calls of the source.

Columns and labels:
[1] = tested on: PRMT1 (protein arginine N-methyltransferase 1); test: PRMT1 binders on small-molecule microarrays, primary screen, biochemical, small-molecule microarray, 635 nm fluorescence (AID 1088); details: small-molecule microarray binding, higher = more signal;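 also: binding of Prmt1 protein to compounds spotted on small-molecule microarray slides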
[2] = yeast growth modulation, basal conditions, primary screen, YJM789 clinical isolate, OD600, 24 h (AID 1089);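 also: growth of clinical yeast isolate S. cerevisiae YJM 789 seeded 1000 cells per well; test concentration not given here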; details: S. cerevisiae YJM789 growth, higher = more signal, called active from +8 up or from −8 down
[3] = fission yeast growth modulation, primary screen, strain 972, OD600, 24 h, no modulator (AID 1090);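 also: basal condition with compound alone and no growth modifier present; test concentration not given here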; details: S. pombe 972 growth, higher = more signal, called active from +8 up or from −8 down
[4] = S. cerevisiae growth modulation with rapamycin, primary screen, strain BY4716, OD600, 96 h (AID 1091); details: higher = more signal, called active from +8 up or from −8 down; also: test concentration not given here
[5] = target: Torsin-1A-interacting protein 2 (Homo sapiens) (UniProt Q8NFQ8); test: LULL1 binders on small-molecule microarray, primary screen, cell lysate, human LULL1 lysate, 635/667 nm fluorescence (AID 1092); details: hLULL1 lysate binding, 635 nm fluorescence, higher = more signal;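 also: probe is lysate of COS7 cells overexpressing human LULL1; score merges per-feature 667 nm fluorescence with signal-to-noise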
Torsin-1A-interacting protein 2 (Homo sapiens), sequence (Q8NFQ8 whole entry, looked up): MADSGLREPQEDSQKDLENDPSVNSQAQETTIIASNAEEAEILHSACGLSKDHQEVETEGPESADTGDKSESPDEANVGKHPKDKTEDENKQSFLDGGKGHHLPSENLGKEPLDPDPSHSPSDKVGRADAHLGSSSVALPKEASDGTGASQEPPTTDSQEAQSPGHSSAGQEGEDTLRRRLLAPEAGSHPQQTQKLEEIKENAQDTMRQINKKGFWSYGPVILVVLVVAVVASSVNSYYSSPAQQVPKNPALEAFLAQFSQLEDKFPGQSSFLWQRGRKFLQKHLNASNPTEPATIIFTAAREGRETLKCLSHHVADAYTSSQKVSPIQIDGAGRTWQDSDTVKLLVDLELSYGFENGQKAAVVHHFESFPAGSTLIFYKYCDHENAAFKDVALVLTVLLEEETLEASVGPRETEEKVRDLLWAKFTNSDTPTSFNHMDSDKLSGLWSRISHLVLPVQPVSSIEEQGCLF

[6] = E. coli growth modulation, two-sided OD650, primary screen, E. coli filamentation project, strain DRC41, 24 h (AID 1093); details: OD650, 24 h, higher = more signal, called active from +8 up or from −8 down;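 also: MC1000 strain lacking acrAB efflux and sulA so SOS filamentation is blocked; test concentration not given here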
[7] = small-molecule microarray binders of probe aLefty2, primary screen, biochemical, biotinylated probe, 635/667 nm fluorescence (AID 1094); details: higher = more signal;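 also: score merges spot fluorescence near 667 nm with spot signal-to-noise ratio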
[8] = tested on: Noggin (protein binding on small-molecule microarray); test: Noggin binders on small-molecule microarray, primary screen, biochemical, 635/667 nm fluorescence (AID 1095); details: 635 nm fluorescence, higher = more signal;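 also: score merges 667 nm feature fluorescence with signal to noise over triplicate slides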
[9] = target: Neurogenic locus notch homolog protein 3 (Homo sapiens) (UniProt Q9UM47); test: NOTCH3 binders on small-molecule microarray, primary screen, biochemical, 635/667 nm fluorescence (AID 1096); details: NOTCH3 binding, 635 nm fluorescence, higher = more signal
Neurogenic locus notch homolog protein 3 (Homo sapiens), sequence (Q9UM47 whole entry, looked up): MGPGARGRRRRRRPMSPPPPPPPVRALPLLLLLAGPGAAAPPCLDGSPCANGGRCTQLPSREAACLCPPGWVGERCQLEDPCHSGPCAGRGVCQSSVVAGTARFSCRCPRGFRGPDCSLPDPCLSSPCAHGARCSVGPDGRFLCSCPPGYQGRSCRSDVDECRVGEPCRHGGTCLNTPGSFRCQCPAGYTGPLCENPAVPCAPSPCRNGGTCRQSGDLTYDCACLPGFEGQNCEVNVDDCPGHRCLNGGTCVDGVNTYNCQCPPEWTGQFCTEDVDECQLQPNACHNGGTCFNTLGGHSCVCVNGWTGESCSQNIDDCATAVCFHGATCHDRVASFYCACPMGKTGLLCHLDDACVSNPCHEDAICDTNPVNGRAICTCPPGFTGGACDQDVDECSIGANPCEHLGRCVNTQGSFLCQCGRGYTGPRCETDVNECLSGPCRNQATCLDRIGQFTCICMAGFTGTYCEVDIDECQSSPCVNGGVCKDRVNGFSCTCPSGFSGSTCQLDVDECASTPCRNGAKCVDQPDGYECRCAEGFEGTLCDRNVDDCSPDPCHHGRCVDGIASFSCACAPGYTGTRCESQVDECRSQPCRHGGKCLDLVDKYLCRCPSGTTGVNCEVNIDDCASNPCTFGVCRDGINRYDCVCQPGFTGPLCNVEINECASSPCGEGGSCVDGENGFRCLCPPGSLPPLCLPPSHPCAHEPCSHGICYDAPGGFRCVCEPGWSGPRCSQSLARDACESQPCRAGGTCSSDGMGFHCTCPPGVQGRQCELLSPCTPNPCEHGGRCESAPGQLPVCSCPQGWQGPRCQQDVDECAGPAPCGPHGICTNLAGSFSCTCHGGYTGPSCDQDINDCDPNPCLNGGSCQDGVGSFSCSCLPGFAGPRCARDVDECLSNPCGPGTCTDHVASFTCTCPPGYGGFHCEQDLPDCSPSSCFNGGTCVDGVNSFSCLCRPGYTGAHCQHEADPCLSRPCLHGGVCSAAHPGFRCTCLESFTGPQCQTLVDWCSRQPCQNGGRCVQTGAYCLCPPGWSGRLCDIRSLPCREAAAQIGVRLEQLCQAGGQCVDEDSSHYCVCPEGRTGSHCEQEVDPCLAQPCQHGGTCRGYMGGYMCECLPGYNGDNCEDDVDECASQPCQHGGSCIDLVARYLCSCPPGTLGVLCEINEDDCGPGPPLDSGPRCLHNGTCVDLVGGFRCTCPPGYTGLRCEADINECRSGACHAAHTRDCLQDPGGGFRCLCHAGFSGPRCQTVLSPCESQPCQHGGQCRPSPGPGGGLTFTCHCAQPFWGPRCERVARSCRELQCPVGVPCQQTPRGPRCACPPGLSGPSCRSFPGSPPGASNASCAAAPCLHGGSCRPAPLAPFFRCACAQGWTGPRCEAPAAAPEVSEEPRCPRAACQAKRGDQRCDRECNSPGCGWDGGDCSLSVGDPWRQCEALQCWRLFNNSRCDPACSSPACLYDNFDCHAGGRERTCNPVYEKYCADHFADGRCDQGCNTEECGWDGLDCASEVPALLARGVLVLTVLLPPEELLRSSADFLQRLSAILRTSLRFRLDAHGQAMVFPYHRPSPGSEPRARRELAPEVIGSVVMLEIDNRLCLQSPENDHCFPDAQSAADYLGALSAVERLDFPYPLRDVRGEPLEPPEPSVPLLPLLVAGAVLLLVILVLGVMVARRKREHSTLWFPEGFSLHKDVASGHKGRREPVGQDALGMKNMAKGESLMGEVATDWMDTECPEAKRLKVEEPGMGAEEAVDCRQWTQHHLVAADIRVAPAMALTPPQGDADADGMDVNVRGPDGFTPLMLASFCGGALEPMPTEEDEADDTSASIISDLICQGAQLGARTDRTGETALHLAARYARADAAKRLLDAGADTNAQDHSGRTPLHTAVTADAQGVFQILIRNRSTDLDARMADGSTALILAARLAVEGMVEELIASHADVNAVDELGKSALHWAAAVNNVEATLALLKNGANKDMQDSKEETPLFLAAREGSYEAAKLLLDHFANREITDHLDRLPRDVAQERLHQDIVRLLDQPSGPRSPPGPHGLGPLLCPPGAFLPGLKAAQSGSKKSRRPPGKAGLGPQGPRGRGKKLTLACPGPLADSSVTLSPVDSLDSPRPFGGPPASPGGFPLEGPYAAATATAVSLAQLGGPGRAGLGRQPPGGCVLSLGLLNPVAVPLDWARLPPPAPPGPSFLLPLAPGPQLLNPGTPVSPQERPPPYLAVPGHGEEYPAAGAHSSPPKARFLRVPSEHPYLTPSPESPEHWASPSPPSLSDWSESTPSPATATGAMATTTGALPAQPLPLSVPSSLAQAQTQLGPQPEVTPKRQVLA

[10] = small-molecule microarray binders of probe aEGFR, primary screen, biochemical, biotinylated probe, 635/667 nm fluorescence (AID 1097); details: higher = more signal;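 also: probe is a biotinylated anti-EGFR antibody binding compounds printed on slides; score combines fluorescence near 667 nm and signal to noise of each spot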
[11] = tested on: Plasmodium falciparum Sir2 (PF13_0152, Sir2A); test: pfSir2 binders on small-molecule microarrays, primary screen, biochemical, small-molecule microarray, 635 nm fluorescence (AID 1098); details: small-molecule microarray binding, fluorescence 635 nm; higher = more signal;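 also: score merges spot fluorescence intensity with its signal-to-noise ratio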
[12] = small-molecule microarray binders of probe aDKK1, primary screen, biochemical, biotinylated probe, 635/667 nm fluorescence (AID 1099); details: higher = more signal;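 also: score merges 667nm spot fluorescence with signal to noise across triplicate slides; reference of the scale not given here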
[13] = small-molecule microarray binders of probe aCHRDL2, primary screen, biochemical, biotinylated probe, 635/667 nm fluorescence (AID 1100); details: higher = more signal
[14] = splicing luciferase reporter signal modulators, primary screen, spliceosome inhibition project, cell-based, HEK293, splice +/- reporter (AID 1101); details: luminescence, 24 h, higher = more signal, called active from +8 up or from −8 down;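 also: HEK293 cells carrying a splicing-competent luciferase reporter gene; test concentration not given here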
[15] = target: Fibroblast growth factor 10 (Homo sapiens) (UniProt O15520); test: FGF10 binders on small-molecule microarrays, primary screen, biochemical, small-molecule microarray, 635 nm fluorescence (AID 1102); details: FGF10 binding, fluorescence 635 nm, higher = more signal
Fibroblast growth factor 10 (Homo sapiens), sequence (O15520 whole entry, looked up): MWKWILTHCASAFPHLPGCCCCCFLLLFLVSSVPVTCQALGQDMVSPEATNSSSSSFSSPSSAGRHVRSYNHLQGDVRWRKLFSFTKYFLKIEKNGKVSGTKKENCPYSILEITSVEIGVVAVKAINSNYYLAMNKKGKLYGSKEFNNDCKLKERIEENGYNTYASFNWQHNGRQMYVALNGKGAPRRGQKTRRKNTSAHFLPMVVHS

[16] = tested on: glycogen synthase kinase-3 (GSK3A per assay name; protocol says GSK3B); test: GSK3 binders on small-molecule microarrays, primary screen, biochemical, small-molecule microarray, 635 nm fluorescence, GSK3A (AID 1103); details: small-molecule microarray binding, fluorescence 635 nm; higher = more signal; also: the record names both GSK3A and GSK3B
[17] = target: Epidermal growth factor receptor (Homo sapiens) (UniProt P00533); test: EGFR binders on small-molecule microarrays, primary screen, biochemical, small-molecule microarray, 635 nm fluorescence (AID 1104); details: EGFR binding, higher = more signal;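 also: score merges 667 nm emission intensity with spot signal to noise over triplicate slides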
Epidermal growth factor receptor (Homo sapiens), sequence (P00533 whole entry, looked up): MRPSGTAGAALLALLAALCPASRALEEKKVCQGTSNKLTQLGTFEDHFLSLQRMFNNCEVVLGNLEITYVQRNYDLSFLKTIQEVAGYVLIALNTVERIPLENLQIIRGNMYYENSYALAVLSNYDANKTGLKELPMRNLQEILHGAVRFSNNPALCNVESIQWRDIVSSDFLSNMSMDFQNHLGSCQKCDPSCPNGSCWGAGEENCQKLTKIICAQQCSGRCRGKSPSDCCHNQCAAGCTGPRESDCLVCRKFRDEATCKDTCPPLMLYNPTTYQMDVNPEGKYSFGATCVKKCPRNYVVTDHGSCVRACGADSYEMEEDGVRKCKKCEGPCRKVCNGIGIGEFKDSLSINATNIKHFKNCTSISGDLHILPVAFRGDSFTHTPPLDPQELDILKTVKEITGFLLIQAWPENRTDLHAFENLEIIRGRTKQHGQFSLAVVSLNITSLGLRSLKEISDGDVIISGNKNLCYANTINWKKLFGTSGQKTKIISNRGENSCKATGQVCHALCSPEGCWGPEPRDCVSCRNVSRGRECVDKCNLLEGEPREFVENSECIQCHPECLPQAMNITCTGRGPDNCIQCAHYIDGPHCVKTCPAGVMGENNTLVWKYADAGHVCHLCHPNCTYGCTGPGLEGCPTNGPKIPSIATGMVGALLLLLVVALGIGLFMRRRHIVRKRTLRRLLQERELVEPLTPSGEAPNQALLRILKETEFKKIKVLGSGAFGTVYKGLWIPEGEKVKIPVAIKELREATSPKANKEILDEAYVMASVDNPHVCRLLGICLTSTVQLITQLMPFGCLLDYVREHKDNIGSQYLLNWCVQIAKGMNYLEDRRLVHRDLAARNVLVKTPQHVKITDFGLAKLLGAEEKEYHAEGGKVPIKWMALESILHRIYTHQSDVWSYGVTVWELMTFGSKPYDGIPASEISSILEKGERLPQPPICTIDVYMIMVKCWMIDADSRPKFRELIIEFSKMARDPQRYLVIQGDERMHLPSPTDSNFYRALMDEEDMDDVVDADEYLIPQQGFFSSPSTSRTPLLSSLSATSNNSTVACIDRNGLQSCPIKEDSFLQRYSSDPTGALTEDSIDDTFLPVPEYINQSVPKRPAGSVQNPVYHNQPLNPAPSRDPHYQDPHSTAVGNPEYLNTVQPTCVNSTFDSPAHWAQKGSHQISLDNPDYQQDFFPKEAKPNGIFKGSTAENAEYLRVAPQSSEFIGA

[18] = target: Follistatin-related protein 3 (Homo sapiens) (UniProt O95633); test: FSTL3 binders on small-molecule microarrays, primary screen, biochemical, small-molecule microarray, 635 nm fluorescence (AID 1105); details: FSTL3 binding, higher = more signal;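 also: score merges emission near 667 nm and signal to noise per printed spot across three slides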
Follistatin-related protein 3 (Homo sapiens), sequence (O95633 whole entry, looked up): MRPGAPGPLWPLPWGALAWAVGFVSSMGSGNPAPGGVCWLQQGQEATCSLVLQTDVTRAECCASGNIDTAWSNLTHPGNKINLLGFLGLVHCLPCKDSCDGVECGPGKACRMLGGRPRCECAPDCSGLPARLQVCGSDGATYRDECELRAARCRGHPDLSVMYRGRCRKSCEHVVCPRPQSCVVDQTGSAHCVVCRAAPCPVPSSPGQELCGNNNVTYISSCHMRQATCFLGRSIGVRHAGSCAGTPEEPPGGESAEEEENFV

[19] = target: Dickkopf-related protein 1 (Homo sapiens) (UniProt O94907); test: DKK1 binders on small-molecule microarrays, primary screen, biochemical, small-molecule microarray, 635 nm fluorescence scan (AID 1106); details: DKK1 binding, higher = more signal;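 also: score merges emission near 667 nm with signal to noise over three replicate slides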
Dickkopf-related protein 1 (Homo sapiens), sequence (O94907 whole entry, looked up): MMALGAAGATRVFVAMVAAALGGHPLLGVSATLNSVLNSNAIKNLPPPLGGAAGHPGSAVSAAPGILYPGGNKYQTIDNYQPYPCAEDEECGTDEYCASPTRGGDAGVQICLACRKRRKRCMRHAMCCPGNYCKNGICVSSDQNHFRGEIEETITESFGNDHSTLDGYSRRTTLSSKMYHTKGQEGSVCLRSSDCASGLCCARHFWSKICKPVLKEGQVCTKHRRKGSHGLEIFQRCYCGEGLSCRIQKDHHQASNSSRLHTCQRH

[20] = tested on: Inhibin beta A chain (activin A); test: INHBA (activin A) binders on microarrays, primary screen, biochemical, small-molecule microarray, 635 nm fluorescence scan (AID 1107); details: small-molecule microarray binding, higher = more signal;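 also: mouse activin A protein probed at 4.33 µg/mL on printed slides; score merges bound-protein fluorescence near 667 nm with spot signal-to-noise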

Row | Structure (SMILES) | composite z-score [1] | z-score [2] | z-score [3] | z-score [4] | composite z-score [5] | z-score [6] | composite z-score [7] | composite z-score [8] | composite z-score [9] | composite z-score [10] | composite z-score [11] | composite z-score [12] | composite z-score [13] | z-score [14] | composite z-score [15] | composite z-score [16] | composite z-score [17] | composite z-score [18] | composite z-score [19] | composite z-score [20]
1 | O=C1[C@H]2[C@H]3[C@H](O)[C@H](O)CC(=NOC[C@@H](O)COCc4ccco4)[C@@H]3CC[C@H]2C(=O)N1C[C@@H]1CCCO1 | 1.37 | 0.715 (inactive) | 1.01 (inactive) | 0.714 (inactive) | -0.239 | 1.05 (inactive) | -0.0732 | 0.997 | 0.395 | -0.344 | 0.396 | -0.549 | -1.2 | -0.134 (inactive) | 0.204 | 1.24 | 1.14 | 1.49 | 1.51 | 1.22
2 | C[C@@H](ON=C1[C@H]2CCn3c(=O)n(-c4ccccc4)c(=O)n3[C@H]2[C@H](O)[C@@H]2O[C@H]12)c1cn([C@@H]2COC[C@H]2O)nn1 | 0.556 | -0.638 (inactive) | 0.636 (inactive) | 0.0921 (inactive) | -0.219 | 0.389 (inactive) | -0.152 | 0.57 | 0.72 | -0.0788 | 0.507 | -0.235 | -0.511 | 0.413 (inactive) | 0.31 | 0.555 | 0.702 | 0.51 | 0.446 | 0.0788
3 | CCCNC(=O)OC[C@H]1O[C@H](c2ccccc2)C=C[C@@H]1Oc1ccc(OC)cc1 | -0.0125 | -0.325 (inactive) | -0.423 (inactive) | 0.0199 (inactive) | 0.361 | 0.806 (inactive) | -0.0916 | -0.234 | -0.124 | -0.146 | -0.361 | -0.377 | -0.396 | -0.0906 (inactive) | 0.0708 | -0.0811 | 0.424 | 0.108 | -0.0332 | -0.339
4 | Cc1ccc(S(=O)(=O)N[C@H]2COC(=O)CC=C[C@H](C)[C@@H](NS(=O)(=O)c3ccc(C)cc3)COC(=O)CC=C[C@@H]2C)cc1 | 0.405 | -0.293 (inactive) | 0.518 (inactive) | 0.0667 (inactive) | 0.247 | 0.0401 (inactive) | -0.126 | 0.601 | 0.321 | -0.068 | -0.0784 | -0.217 | -0.588 | 0.647 (inactive) | 0.925 | 0.607 | 0.364 | 0.577 | 0.486 | -0.136
5 | CC(CCN1CCCc2nc(C)c(C)cc21)=NOC(C)CN1CCCCc2nc(C)c(C)cc21 (stereo not given) | 1.49 | -0.415 (inactive) | 0.435 (inactive) | 0.837 (inactive) | 1.22 | 0.597 (inactive) | 0.0012 | 0.923 | 1.08 | 0.406 | 1.16 | 0.0616 | -0.271 | 0.322 (inactive) | 1.14 | 1.28 | 1.2 | 1.42 | 1.18 | 1.43
6 | CCc1cc2c(nc1CC)CCN(CCC(C)=NO[C@H](C)c1cn([C@@H]3COC[C@H]3O)nn1)C2 | -0.104 | 0.485 (inactive) | 0.308 (inactive) | 0.668 (inactive) | -0.179 | -0.216 (inactive) | -0.0936 | 0.0613 | 0.551 | 0.0004 | 0.346 | -0.156 | -0.334 | 0.212 (inactive) | 0.189 | 0.229 | 0.545 | 0.433 | 0.611 | 0.468
7 | CC(C)=CCCC(C)=CCON=C1C[C@@H](O)[C@@H](O)[C@@H]2[C@@H]3C(=O)N(c4ccc(F)cc4F)C(=O)[C@@H]3CC[C@H]12 | 1.54 | -0.912 (inactive) | -0.964 (inactive) | -1.53 (inactive) | 2.05 | -0.159 (inactive) | -0.0413 | 0.819 | 1.09 | -0.0372 | 0.176 | -0.016 | -0.428 | -0.956 (inactive) | 0.0906 | 0.349 | 0.531 | 1.08 | 0.612 | 0.342
8 | CCOC(=O)NN=C1C[C@@H](O)[C@@H](O)[C@@H]2[C@@H]3C(=O)N(Cc4ccccc4)C(=O)[C@@H]3CC[C@H]12 | -0.278 | -0.907 (inactive) | -0.524 (inactive) | -1.33 (inactive) | -0.308 | -0.127 (inactive) | -0.138 | 0.0448 | -0.0518 | -0.0387 | 0.245 | -0.259 | -0.301 | -1.14 (inactive) | -0.0919 | -0.435 | 0.242 | 0.0487 | 0.615 | -0.0924
9 | C[C@H]1Cc2c(COc3ccccc3)nc3c(c2CO1)CN(CCOc1ccccc1)CC3 | 1.56 | -0.381 (inactive) | -2.38 (inactive) | -1.15 (inactive) | 1.76 | 1.11 (inactive) | -0.0998 | 0.216 | 1.16 | -0.0283 | 0.654 | -0.133 | -0.496 | -0.34 (inactive) | 1.03 | 1.15 | 0.5 | 1.29 | 0.538 | 0.298
10 | COC(=O)[C@H]1[C@@H](O)[C@@]2(O)c3ccccc3O[C@@]2(c2ccccc2)[C@@H]1c1ccccc1 | -0.701 | 0.0966 (inactive) | 0.226 (inactive) | 0.705 (inactive) | 0.124 | 0.685 (inactive) | -0.0324 | -0.169 | -0.104 | -0.123 | -0.125 | -0.12 | -0.535 | 0.217 (inactive) | 0.0746 | -0.0393 | 0.396 | -0.134 | 0.384 | -0.011
